Data on one sequence can be found in PMC7862700, “An all-to-all approach to the identification of sequence-specific readers for epigenetic DNA modifications on cytosine”.

Holding throughout (experiment): DAPPL (digital affinity profiling via proximity ligation, sequencing); 10 mM Tris-HCl pH 7.5, 50 mM NaCl, 1 mM DTT, 4% glycerol, room temperature, 30 min; GST-TFs on glutathione beads, 16-mer random dsDNA library, 0.1% formaldehyde crosslink after washing; high values mean tight binding
The target of one experiment is T1, FEV (Homo sapiens, UniProt Q99581 1-238).
T1 sequence: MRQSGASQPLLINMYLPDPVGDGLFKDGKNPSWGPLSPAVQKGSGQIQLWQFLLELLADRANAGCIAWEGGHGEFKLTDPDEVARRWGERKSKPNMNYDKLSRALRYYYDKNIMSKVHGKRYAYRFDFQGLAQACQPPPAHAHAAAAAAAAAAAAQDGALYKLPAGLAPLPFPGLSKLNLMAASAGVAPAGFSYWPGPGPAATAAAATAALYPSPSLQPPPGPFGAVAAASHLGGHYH
Particulars: protein: recombinant; tags: N-terminal GST; dsDNA, one strand shown. The method, boiled down:
(§1)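 Human transcription factors carrying a GST fusion were produced in yeast, bound to glutathione beads, tagged with DNA barcodes and pooled together with a tag-only sample. Each pool was held with 200 nmole of a random double-stranded 16-mer DNA library in Tris/NaCl/DTT/glycerol buffer for 30 min at room temperature, then washed, crosslinked in 0.1% formaldehyde, proximity-ligated with BsaI/T4 ligase (1 h, 37 °C), PCR-amplified and sequenced on an Illumina NextSeq500. Binding signal is the read frequency of each hexamer for a given factor divided by its frequency in the tag-only sample.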

The target in another experiment is ETV5 (Homo sapiens, UniProt P41161 1-510). The conditions noted are these: protein: recombinant; tags: N-terminal GST; dsDNA, one strand shown. The method, boiled down:
as §1

The target in another experiment is HSF1 (Homo sapiens, UniProt Q00613 1-529). Particulars: protein: recombinant; tags: N-terminal GST; chain copies: 3; dsDNA, one strand shown. The method, boiled down: as §1
The target of another experiment is T2, SPIC (Homo sapiens, UniProt Q8N5J4 1-248).
T2 sequence: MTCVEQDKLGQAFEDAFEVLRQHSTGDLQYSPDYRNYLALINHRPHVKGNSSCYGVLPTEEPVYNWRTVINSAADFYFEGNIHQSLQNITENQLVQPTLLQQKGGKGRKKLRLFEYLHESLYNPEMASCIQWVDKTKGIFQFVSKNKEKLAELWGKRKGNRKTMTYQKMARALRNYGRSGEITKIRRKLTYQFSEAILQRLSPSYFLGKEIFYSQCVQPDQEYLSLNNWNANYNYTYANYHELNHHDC
The conditions noted are these: protein: recombinant; tags: N-terminal GST; dsDNA, one strand shown. An outline of the steps: as §1

The target of another experiment is ELF4 (Homo sapiens, UniProt Q99607 1-663). The conditions noted are these: protein: recombinant; tags: N-terminal GST; dsDNA, one strand shown. An outline of the steps: as §1
The target in a further experiment is T3, ELK4 (Homo sapiens, UniProt P28324-2 1-405).
T3 sequence: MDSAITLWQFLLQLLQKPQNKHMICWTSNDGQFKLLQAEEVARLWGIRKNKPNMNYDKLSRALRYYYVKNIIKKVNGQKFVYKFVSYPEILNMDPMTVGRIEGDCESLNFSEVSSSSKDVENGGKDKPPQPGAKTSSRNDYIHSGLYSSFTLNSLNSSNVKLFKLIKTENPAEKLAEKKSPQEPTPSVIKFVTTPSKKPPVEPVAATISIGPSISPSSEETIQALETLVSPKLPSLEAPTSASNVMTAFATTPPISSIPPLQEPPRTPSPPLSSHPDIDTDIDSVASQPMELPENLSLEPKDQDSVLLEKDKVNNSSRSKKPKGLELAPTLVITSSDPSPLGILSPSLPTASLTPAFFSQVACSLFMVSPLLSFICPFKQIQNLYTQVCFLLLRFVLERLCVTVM
Particulars: protein: recombinant; tags: N-terminal GST; dsDNA, one strand shown. The method, boiled down:
as §1

A further experiment has as its target T4, ETV2 (Homo sapiens, UniProt O00321 1-342).
T4 sequence: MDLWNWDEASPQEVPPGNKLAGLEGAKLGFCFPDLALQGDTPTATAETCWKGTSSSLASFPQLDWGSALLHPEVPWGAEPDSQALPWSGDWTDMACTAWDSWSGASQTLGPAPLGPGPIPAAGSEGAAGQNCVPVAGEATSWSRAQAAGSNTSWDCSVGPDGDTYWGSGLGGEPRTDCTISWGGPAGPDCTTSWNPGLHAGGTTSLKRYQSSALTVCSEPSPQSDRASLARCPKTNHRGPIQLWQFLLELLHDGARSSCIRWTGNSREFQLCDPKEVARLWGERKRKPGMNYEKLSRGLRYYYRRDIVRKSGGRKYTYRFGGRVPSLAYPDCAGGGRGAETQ
The conditions noted are these: protein: recombinant; tags: N-terminal GST; dsDNA, one strand shown. An outline of the steps: as §1

The target in another experiment is T5, ELF3 (Homo sapiens, UniProt P78545 1-371).
T5 sequence: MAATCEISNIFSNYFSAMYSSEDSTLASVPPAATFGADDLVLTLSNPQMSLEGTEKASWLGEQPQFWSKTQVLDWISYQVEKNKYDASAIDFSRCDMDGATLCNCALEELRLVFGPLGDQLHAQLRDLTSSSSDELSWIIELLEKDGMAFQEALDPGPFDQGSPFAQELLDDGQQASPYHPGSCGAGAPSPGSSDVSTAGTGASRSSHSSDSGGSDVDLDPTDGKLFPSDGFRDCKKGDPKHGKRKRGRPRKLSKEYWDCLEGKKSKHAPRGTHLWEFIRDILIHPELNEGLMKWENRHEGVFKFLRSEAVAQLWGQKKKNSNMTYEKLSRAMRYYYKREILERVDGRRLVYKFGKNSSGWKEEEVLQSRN
Particulars: protein: recombinant; tags: N-terminal GST; dsDNA, one strand shown. An outline of the steps:
as §1

Another experiment deals with CRX (Homo sapiens, UniProt O43186 1-299). Particulars: protein: recombinant; tags: N-terminal GST; dsDNA, one strand shown. An outline of the steps: as §1
For a further experiment, the target named is ETV1 (Homo sapiens, UniProt P50549 1-477). The conditions noted are these: protein: recombinant; tags: N-terminal GST; dsDNA, one strand shown. The method, boiled down:
as §1

Another experiment addresses T6, ERF (Homo sapiens, UniProt P50548 1-548).
T6 sequence: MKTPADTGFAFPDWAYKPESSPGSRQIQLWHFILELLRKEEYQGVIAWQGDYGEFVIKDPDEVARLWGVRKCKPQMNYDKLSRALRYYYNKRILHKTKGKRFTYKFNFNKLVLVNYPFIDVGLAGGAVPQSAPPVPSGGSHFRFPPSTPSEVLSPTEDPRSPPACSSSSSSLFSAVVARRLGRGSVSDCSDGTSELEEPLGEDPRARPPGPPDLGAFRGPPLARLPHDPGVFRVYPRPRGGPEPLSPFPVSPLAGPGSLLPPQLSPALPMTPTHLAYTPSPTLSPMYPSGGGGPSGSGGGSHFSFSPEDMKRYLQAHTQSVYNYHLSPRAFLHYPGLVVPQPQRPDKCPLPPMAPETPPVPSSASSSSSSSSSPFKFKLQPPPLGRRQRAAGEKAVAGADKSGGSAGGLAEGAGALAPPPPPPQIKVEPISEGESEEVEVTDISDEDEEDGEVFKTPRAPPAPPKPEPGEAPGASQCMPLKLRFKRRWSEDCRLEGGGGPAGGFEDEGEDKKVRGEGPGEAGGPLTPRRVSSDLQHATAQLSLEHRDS
Particulars: protein: recombinant; tags: N-terminal GST; dsDNA, one strand shown. The method, boiled down:
as §1

A further experiment has as its target T7, ETV3L (Homo sapiens, UniProt Q6ZN32 1-361).
T7 sequence: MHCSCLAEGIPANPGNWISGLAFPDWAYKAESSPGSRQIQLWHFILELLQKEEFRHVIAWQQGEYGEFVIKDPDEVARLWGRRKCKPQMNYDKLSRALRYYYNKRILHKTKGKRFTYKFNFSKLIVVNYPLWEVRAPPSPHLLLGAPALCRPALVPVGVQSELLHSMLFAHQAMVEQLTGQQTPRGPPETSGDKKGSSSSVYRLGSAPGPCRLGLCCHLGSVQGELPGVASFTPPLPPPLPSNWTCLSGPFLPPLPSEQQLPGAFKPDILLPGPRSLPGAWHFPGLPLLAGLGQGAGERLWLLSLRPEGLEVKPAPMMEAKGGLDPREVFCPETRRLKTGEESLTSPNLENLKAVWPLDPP
Particulars: protein: recombinant; tags: N-terminal GST; dsDNA, one strand shown. An outline of the steps: as §1

The next experiment deals with T8, ETS2 (Homo sapiens, UniProt P15036 1-469).
T8 sequence: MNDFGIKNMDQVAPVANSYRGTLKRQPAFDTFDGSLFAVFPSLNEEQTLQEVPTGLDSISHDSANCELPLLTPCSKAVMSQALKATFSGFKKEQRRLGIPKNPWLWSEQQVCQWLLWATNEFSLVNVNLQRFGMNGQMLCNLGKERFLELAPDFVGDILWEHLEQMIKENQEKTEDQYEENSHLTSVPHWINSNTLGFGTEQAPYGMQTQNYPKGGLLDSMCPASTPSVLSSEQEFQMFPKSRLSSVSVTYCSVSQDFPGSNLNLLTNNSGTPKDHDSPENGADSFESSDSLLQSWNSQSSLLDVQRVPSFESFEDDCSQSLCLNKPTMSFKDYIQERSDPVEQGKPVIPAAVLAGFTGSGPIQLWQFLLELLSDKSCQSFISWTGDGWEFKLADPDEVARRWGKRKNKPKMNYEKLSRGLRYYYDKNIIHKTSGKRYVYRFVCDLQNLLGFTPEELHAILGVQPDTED
Particulars: protein: recombinant; tags: N-terminal GST; dsDNA, one strand shown. An outline of the steps:
as §1

The next experiment addresses T9, SPDEF (Homo sapiens, UniProt O95238 1-335).
T9 sequence: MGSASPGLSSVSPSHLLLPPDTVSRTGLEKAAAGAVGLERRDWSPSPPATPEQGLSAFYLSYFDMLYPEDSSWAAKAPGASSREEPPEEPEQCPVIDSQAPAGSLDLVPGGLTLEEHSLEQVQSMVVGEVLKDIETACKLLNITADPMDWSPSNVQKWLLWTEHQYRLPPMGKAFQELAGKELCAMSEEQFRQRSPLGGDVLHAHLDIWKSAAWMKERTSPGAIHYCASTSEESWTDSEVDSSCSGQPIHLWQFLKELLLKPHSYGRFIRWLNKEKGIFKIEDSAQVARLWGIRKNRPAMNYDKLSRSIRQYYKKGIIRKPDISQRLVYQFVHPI
Particulars: protein: recombinant; tags: N-terminal GST; dsDNA, one strand shown. An outline of the steps:
as §1

The target of the next experiment is T10, ETV7 (Homo sapiens, UniProt Q9Y603 1-341).
T10 sequence: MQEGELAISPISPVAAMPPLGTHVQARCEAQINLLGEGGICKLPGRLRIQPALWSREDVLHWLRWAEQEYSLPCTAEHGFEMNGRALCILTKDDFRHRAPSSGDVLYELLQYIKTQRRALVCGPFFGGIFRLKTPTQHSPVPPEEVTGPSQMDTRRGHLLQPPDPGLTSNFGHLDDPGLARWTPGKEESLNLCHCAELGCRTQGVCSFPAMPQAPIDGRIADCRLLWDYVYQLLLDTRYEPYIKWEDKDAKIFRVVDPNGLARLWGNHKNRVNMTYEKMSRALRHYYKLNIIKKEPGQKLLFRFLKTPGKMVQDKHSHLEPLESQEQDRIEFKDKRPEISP
Particulars: protein: recombinant; tags: N-terminal GST; dsDNA, one strand shown. An outline of the steps: as §1

The next experiment concerns the target T11, ELF5 (Homo sapiens, UniProt Q9UKW6-2 1-255).
T11 sequence: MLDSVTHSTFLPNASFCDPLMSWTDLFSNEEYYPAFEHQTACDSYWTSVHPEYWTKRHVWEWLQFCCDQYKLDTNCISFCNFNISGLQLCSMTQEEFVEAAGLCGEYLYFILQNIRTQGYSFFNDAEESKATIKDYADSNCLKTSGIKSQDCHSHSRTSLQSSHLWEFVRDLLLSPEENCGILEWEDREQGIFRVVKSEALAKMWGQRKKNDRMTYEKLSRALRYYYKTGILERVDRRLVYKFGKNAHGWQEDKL
The conditions noted are these: protein: recombinant; tags: N-terminal GST; dsDNA, one strand shown. An outline of the steps:
as §1

The target in another experiment is T12, ETV3 (Homo sapiens, UniProt P41162-2 1-143).
T12 sequence: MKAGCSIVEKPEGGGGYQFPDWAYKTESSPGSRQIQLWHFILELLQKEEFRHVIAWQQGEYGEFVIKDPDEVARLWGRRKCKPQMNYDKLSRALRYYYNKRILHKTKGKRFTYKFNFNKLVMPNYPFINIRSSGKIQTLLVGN
The conditions noted are these: protein: recombinant; tags: N-terminal GST; dsDNA, one strand shown. An outline of the steps:
as §1

For another experiment, the target named is ETV6 (Homo sapiens, UniProt P41212 1-452). The conditions noted are these: protein: recombinant; tags: N-terminal GST; dsDNA, one strand shown. An outline of the steps:
as §1

Sequence of ELF4 (Q99607 whole entry): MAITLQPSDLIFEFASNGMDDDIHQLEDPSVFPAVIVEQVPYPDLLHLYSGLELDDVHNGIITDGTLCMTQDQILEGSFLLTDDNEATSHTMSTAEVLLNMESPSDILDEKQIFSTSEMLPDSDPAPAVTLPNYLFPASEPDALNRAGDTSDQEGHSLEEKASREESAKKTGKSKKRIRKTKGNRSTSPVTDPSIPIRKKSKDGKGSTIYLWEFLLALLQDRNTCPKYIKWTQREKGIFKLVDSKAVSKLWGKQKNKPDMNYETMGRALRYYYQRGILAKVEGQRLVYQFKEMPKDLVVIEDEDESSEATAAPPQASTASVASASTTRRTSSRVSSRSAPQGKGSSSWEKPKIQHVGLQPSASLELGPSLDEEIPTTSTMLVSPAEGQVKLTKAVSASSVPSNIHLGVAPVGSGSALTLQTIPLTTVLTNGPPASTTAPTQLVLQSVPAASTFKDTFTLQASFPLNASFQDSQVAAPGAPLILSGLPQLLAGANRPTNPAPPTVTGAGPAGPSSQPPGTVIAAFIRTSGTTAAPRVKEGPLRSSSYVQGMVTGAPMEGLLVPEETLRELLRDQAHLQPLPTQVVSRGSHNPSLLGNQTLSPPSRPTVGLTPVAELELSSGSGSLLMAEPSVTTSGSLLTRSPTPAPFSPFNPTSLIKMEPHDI
Sequence of ETV5 (P41161 whole entry): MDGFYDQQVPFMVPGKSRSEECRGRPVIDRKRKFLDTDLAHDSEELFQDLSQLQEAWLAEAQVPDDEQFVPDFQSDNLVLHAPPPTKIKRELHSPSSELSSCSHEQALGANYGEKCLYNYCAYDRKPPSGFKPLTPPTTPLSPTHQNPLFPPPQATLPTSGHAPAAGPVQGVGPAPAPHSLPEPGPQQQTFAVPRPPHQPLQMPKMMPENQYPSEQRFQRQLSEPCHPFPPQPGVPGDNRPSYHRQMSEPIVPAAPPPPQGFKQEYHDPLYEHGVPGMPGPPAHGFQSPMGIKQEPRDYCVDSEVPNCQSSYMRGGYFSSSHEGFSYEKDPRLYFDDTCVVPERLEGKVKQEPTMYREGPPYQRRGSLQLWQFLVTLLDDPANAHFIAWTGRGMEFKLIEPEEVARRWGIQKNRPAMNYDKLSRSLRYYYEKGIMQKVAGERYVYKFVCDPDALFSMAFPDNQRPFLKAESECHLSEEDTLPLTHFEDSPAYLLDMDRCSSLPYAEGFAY
Sequence of ETV1 (P50549 whole entry): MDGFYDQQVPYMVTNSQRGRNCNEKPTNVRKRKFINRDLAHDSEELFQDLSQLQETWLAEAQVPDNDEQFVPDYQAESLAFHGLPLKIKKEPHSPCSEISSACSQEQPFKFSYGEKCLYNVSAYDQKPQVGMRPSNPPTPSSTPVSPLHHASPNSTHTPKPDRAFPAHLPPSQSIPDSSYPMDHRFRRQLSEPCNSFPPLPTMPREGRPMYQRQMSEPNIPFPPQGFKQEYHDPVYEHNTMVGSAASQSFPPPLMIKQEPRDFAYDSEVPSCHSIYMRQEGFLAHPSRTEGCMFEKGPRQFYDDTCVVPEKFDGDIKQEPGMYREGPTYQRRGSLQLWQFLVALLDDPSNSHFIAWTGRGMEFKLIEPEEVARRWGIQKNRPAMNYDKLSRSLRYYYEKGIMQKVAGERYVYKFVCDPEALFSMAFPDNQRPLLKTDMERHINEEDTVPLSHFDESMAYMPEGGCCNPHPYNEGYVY
Sequence of CRX (O43186 whole entry): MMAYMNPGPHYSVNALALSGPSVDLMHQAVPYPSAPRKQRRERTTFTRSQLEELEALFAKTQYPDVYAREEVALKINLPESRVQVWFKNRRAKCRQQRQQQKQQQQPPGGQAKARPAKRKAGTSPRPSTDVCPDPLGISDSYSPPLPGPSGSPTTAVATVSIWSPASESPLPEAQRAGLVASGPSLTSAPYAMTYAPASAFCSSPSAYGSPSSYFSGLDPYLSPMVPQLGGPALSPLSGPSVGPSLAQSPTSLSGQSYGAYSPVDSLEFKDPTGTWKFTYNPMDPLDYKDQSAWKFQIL
Sequence of HSF1 (Q00613 whole entry): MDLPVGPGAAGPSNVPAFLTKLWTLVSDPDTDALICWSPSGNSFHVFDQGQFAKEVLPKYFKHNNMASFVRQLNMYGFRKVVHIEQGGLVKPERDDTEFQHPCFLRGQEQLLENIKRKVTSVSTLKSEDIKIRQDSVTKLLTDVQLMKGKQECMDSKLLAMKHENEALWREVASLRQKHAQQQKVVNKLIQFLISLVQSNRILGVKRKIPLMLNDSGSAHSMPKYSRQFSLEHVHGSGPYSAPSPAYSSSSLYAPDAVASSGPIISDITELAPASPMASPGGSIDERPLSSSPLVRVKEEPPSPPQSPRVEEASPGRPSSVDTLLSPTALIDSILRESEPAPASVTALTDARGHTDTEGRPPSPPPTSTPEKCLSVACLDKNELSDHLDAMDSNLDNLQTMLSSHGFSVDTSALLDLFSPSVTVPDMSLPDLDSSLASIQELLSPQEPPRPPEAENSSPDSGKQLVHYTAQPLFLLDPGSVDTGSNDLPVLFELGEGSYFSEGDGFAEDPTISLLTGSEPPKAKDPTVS
Sequence of ETV6 (P41212 whole entry): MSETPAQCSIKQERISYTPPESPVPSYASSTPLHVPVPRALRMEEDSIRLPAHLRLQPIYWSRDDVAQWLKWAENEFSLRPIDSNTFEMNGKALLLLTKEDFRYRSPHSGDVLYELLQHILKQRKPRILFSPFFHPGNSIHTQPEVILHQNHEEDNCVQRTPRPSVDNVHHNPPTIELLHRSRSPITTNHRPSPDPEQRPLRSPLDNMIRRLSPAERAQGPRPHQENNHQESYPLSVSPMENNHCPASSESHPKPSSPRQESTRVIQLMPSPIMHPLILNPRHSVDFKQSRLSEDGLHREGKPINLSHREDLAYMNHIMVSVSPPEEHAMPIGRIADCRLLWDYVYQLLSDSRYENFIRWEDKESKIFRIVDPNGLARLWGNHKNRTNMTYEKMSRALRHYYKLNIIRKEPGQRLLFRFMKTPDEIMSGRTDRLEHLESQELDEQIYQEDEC

For the sequence TGAATT, the binding signal is 1.18 fold enrichment (6-mer frequency, TF over GST control) in the experiment with FEV; 1.15 fold enrichment (6-mer frequency, TF over GST control) with ETV5; 1.23 fold enrichment (6-mer frequency, TF over GST control) with HSF1; 1.34 fold enrichment (6-mer frequency, TF over GST control) in the experiment with SPIC; 1.16 fold enrichment (6-mer frequency, TF over GST control) with ELF4; 1.01 fold enrichment (6-mer frequency, TF over GST control) with ELK4. For the same sequence, the binding signal was 1.19 fold enrichment (6-mer frequency, TF over GST control) with ETV2; 1.12 fold enrichment (6-mer frequency, TF over GST control) with ELF3; 1.38 fold enrichment (6-mer frequency, TF over GST control) with CRX; 1.23 fold enrichment (6-mer frequency, TF over GST control) with ETV1; 1.14 fold enrichment (6-mer frequency, TF over GST control) with ERF; 1.17 fold enrichment (6-mer frequency, TF over GST control) with ETV3L. The binding signal with ETS2 was 1.16 fold enrichment (6-mer frequency, TF over GST control); with SPDEF it was 1.11 fold enrichment (6-mer frequency, TF over GST control); with ETV7, 1.21 fold enrichment (6-mer frequency, TF over GST control); with ELF5, 1.13 fold enrichment (6-mer frequency, TF over GST control); in the experiment with ETV3 it was 1.16 fold enrichment (6-mer frequency, TF over GST control); with ETV6, 1.03 fold enrichment (6-mer frequency, TF over GST control).
